The nature of assay [1]: compounds binding Alexa647 anti-His antibody – biochemical, small-molecule microarray, 635 nm fluorescence, artefact control for SMM control protein annotation, primary screen (AID 1128).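 Also: score merges feature fluorescence with signal-to-noise for each printed compound spot.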 As to conditions: higher = more signal.
For assay [2], the system named is Human papillomavirus type 1a E7 protein (residues 1-88). The assay is described as follows: HPV1a E7 small-molecule binders, primary screen, biochemical, small-molecule microarray, residues 1-88, 635 nm (AID 1129). The following applies: small-molecule microarray binding, fluorescence 635 nm; higher = more signal.
The target in assay [3] is Focal adhesion kinase 1 (Homo sapiens) (UniProt Q05397). Put plainly: PTK2 protein binding on printed compound slides – biochemical, small-molecule microarray, 635/667 nm fluorescence, BSA, DTT, primary screen (AID 1130).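 Also: composite of spot emission at 667 nm and signal to noise over triplicate slides.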 As to conditions: 635 nm fluorescence, higher = more signal.
Assay [4] concerns Fibrinogen (Alexa647-labelled). Put plainly: Alexa647-fibrinogen binding to printed small molecules – biochemical, small-molecule microarray, 635/667 nm fluorescence, artefact control for SMM control-protein annotation, profiling panel (AID 1131).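 Also: z-score merges 667 nm fluorescence with per-spot signal-to-noise over triplicate slides.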 As to conditions: fibrinogen-A647 binding fluorescence, higher = more signal.
For assay [5], the target named is Follistatin (Homo sapiens) (UniProt P19883). Put plainly: FST protein binding to printed compounds – biochemical, small-molecule microarray, 635/667 nm fluorescence, primary screen (AID 1132). The following applies: 635 nm fluorescence, higher = more signal.
Assay [6] addresses Fibroblast growth factor 2 (Homo sapiens) (UniProt P09038). The assay is described as follows: basic fibroblast growth factor binding to printed compounds – biochemical, small-molecule microarray, 635/667 nm fluorescence, primary screen (AID 1133). As to conditions: FGF2, fluorescence 635/667, higher = more signal.
A short description of assay [7]: JC-1 mitochondrial potential readout, lung cancer cells – cell-based, A549, JC-1 fluorescence, basal, 24 h, 100 nL, profiling panel (AID 1138).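 Also: A549 lung adenocarcinoma cells under basal conditions with no added stimulus; test concentration not given here.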 The following applies: higher = more signal.
In assay [8] the test system is Lefty1. Put plainly: Lefty1 protein binding to printed compounds – biochemical, small-molecule microarray, 635/667 nm fluorescence, primary screen (AID 1139). As to conditions: fluorescence 635/667, higher = more signal.
Assay [9] deals with wheat germ agglutinin (Triticum aestivum), Alexa647-labelled. Put plainly: Alexa647-WGA lectin binding to printed small molecules – biochemical, small-molecule microarray, 635/667 nm fluorescence, artefact control for SMM control-protein annotation, profiling panel (AID 1140).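 Also: score merges 667 nm feature emission with signal to noise over triplicate slides.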 The following applies: WGA-A647 binding, 635 nm fluorescence, higher = more signal.
Assay [10] concerns the target Luciferin 4-monooxygenase (Photinus pyralis) (UniProt P08659). Put plainly: inhibition of purified Photinus pyralis luciferase – biochemical, luminescence, purified enzyme, 2006 set, primary screen (AID 1141).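 Also: cell-free assay with purified firefly luciferase at 100 ng per well in PBS; test concentration not given here.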 The following applies: purified firefly luciferase, SteadyGlo luminescence, 30 min; higher = more signal, called active from +8 up or from −8 down.
For assay [11], the system named is Wnt5a (protein binding on small-molecule microarray). Put plainly: small molecules binding Wnt5a protein – biophysical, small-molecule microarray, 635/667 nm fluorescence, primary screen (AID 1142).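 Also: fluorescence read at 667 nm with signal to noise per printed feature.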 The following applies: 635 nm fluorescence, higher = more signal.
Assay [12] is described as follows: ATP-based viability of Huh7 replicon cells – cell-based, CellTiter-Glo luminescence, basal, 48 h, cytotoxicity control for HCV replication inhibitor project, primary screen (AID 1143).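 Also: Huh7 hepatoma cells carrying a hepatitis C replication reporter with no stimulus; test concentration not given here.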 The following applies: higher = more signal, called active from +8 up or from −8 down.
A short description of assay [13]: Pseudomonas biofilm growth suppression – PAO1 strain, BacTiter-Glo luminescence, LB-PBS, primary screen (AID 1144). The following applies: P. aeruginosa PAO1 biofilm, 12 h, higher = more signal.
Assay [14] in a line: basal CRE-LacZ reporter activity in PC12 – cell-based, unstimulated, primary screen (AID 1145). As to conditions: no forskolin, luminescence, 4.5 h, higher = more signal, called active from +8 up or from −8 down.
The nature of assay [15]: forskolin-driven CRE-LacZ activity in PC12 – cell-based, CRE-LacZ reporter, forskolin-stimulated, primary screen (AID 1146).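 Also: PC12 cells with 6xCRE LacZ reporter stimulated by forskolin 10 µM; beta-galactosidase reporter signal reflecting CREB driven transcription.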 As to conditions: luminescence, 4.5 h, higher = more signal, called active from +8 up or from −8 down.
Assay [16] addresses Streptavidin (Streptomyces avidinii) (UniProt P22629). Put plainly: compounds binding control protein streptavidin – biophysical, small-molecule microarray, 635/667 nm fluorescence, artefact control for SMM compound annotation, primary screen (AID 1147).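 Also: signal reflects streptavidin binding to arrayed compounds as a control protein.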 As to conditions: higher = more signal.
Assay [17] is described as follows: probe aInhba binding on compound microarray – biochemical, small-molecule microarray, 635/667 nm fluorescence, primary screen (AID 1148).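 Also: score merges 667nm spot fluorescence with signal-to-noise for antibody binding to printed compounds.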 As to conditions: higher = more signal.
Assay [18] addresses Torsin-1A (Homo sapiens) (UniProt O14656). The assay is described as follows: TOR1A wild-type binding on microarray – cell lysate, small-molecule microarray, lysate, 635/667 nm, primary screen (AID 1149). The following applies: COS7 hTOR1A-WT lysate, 635 nm fluorescence, higher = more signal.
Assay [19] shares this target. The assay is described as follows: torsin A mutant lysate binding on microarrays – cell lysate, small-molecule microarray, COS7 lysate, 635/667 nm fluorescence, primary screen (AID 1150).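 Also: score pools 667 nm emission and signal to noise measuring lysate protein binding.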 The following applies: COS7 hTOR1A mutant lysate, 635 nm fluorescence, higher = more signal.
Assay [20] relates to Sonic hedgehog protein (Shh). Put plainly: Sonic hedgehog microarray binding compounds – biochemical, small-molecule microarray, 635/667 nm fluorescence, primary screen (AID 1151).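 Also: Shh protein binding to compounds spotted on small-molecule microarray slides; score combines spot fluorescence intensity with signal-to-noise across triplicate slides.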 The following applies: 635 nm fluorescence, higher = more signal.

Structures are written as SMILES. Active and inactive are the calls of the source. Unless noted, no rule for the calls is given here.

Chain of Fibroblast growth factor 2 (Homo sapiens) (P09038 whole entry, looked up): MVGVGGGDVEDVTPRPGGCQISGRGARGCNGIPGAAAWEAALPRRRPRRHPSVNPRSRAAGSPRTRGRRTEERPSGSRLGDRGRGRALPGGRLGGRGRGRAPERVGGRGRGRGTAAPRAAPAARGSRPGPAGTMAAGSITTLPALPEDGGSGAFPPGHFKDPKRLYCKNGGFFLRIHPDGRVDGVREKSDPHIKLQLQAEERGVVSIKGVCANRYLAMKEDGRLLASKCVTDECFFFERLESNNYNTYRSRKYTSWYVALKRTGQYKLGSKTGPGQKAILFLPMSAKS
Chain of Luciferin 4-monooxygenase (Photinus pyralis) (P08659 whole entry, looked up): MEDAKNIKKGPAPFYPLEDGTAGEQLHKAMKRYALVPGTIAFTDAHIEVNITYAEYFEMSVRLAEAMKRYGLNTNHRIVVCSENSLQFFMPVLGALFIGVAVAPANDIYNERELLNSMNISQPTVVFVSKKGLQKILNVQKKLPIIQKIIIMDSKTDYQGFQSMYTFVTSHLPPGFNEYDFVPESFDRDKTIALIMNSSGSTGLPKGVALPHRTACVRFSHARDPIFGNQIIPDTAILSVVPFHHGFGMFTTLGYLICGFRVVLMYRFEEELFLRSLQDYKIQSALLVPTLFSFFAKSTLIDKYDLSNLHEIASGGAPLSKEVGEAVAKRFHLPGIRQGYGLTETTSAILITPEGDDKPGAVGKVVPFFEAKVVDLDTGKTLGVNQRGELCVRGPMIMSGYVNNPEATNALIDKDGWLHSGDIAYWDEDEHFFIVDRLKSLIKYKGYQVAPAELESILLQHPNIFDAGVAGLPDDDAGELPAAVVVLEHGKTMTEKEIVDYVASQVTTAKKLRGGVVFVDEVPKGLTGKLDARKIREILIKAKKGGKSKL
Chain of Torsin-1A (Homo sapiens) (O14656 whole entry, looked up): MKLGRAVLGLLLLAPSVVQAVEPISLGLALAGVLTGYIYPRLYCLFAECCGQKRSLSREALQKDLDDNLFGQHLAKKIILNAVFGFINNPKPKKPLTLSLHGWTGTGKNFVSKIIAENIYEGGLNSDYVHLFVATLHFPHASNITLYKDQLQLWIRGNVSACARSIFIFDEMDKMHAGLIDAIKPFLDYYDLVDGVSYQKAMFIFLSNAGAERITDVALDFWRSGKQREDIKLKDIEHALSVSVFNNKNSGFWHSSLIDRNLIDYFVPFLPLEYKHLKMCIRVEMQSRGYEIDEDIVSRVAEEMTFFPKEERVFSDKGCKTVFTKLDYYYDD
Chain of Follistatin (Homo sapiens) (P19883 whole entry, looked up): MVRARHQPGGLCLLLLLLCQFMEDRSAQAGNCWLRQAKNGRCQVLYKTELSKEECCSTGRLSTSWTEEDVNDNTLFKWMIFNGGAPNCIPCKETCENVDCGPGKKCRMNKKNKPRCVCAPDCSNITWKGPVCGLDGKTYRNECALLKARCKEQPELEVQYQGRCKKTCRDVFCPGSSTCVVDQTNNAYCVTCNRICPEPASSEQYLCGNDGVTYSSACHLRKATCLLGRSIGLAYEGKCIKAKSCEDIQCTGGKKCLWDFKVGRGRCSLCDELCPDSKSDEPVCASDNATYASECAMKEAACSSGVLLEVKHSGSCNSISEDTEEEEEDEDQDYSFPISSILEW
Chain of Streptavidin (Streptomyces avidinii) (P22629 whole entry, looked up): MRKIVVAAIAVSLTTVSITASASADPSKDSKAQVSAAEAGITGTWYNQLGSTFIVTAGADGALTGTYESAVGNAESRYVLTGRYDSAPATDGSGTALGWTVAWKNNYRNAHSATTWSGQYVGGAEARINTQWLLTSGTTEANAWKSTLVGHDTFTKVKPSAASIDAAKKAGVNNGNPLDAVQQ
Chain of Focal adhesion kinase 1 (Homo sapiens) (Q05397 whole entry, looked up): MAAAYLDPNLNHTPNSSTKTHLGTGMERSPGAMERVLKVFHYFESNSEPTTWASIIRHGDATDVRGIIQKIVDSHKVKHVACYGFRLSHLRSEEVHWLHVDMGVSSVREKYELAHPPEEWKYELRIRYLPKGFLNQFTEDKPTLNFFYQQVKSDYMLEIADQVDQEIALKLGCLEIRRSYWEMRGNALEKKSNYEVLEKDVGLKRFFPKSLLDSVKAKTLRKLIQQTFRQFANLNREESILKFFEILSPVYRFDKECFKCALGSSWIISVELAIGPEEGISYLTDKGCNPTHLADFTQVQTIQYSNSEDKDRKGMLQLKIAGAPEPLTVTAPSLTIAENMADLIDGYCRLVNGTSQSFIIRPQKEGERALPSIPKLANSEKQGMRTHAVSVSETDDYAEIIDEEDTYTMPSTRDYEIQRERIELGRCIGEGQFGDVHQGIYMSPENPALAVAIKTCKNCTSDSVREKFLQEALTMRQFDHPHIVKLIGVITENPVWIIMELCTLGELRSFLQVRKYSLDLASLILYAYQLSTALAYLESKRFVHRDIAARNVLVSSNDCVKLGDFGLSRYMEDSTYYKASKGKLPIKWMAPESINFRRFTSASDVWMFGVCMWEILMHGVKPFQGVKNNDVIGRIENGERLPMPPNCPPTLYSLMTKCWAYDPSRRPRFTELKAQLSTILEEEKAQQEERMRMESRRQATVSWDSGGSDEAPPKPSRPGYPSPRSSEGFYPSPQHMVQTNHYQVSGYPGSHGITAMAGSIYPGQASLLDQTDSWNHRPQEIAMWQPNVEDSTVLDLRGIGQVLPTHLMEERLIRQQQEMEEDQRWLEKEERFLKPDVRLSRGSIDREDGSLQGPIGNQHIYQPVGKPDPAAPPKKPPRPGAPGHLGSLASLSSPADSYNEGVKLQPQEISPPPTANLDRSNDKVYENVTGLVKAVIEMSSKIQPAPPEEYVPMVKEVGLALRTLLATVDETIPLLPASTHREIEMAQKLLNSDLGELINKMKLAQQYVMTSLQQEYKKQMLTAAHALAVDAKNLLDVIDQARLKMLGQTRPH

Take `[N-]=[N+]=NCc1ccccc1C[C@]1(C(N)=O)COC(c2ccc(OCCCO)cc2)=N1`: the composite z-score in [1] was 0.0064; in assay [2], 0.3; in assay [3], -0.0367; in assay [4], 0.389; in assay [5], 1.24; in [6], 0.261. The composite z-score was found to be 0.299 in assay [8]; 0.821 in [9]; 0.217 in [11]; 0.468 in assay [16]; 0.189 in [17]; 0.728 in [18]. Moreover, the values for the composite z-score in assay [19] and in assay [20] were 0.972 and -0.584, respectively. For the same compound, the z-score in [7] was 0.564; in [10] it was -2.06 (inactive); in [12] it was -2.4 (inactive); in [13] it was -0.602 (inactive); in [14], -0.585 (inactive); in assay [15], -1.68 (inactive).
For the compound `CCOC(=O)C[C@H]1[C@H](OC(=O)c2ccc(C(=O)c3ccccc3)cc2)[C@@H](NC(=O)c2ccccc2)c2cc(OCCCO)ccc2N1C(=O)Cc1ccc(OC)cc1`, the composite z-score in [1] was -0.239; in assay [2], -0.158; in assay [3] it was 0.0147; in [4], 0.204; in assay [5] it was 0.0257; in assay [6] it was -0.358. The composite z-score in assay [8] is 0.545; in assay [9], -0.0653; in assay [11], 0.285; in assay [16] it was 0.101; in assay [17], -0.0413; in assay [18] it was -0.0962. Besides, the composite z-score was 0.322 in assay [19] and -0.0887 in assay [20]. Besides, the z-score is 2.33 in [7]; -0.863 (inactive) in assay [10]; 0.0963 (inactive) in [12]; -0.0343 (inactive) in assay [13]; 2.75 (inactive) in assay [14]; 0.0836 (inactive) in assay [15].
Turning to `COC(=O)[C@@]1(Cc2ccc(F)cc2)[C@H]2c3cc(C(=O)N4CCCC4)n(Cc4ccc(S(C)(=O)=O)cc4)c3C[C@H]2CN1C(=O)c1ccccc1`, the composite z-score is 1.9 in [1]; 1.24 in assay [2]; 0.566 in [3]; 0.773 in [4]; 0.751 in assay [5]; 0.264 in assay [6]. The composite z-score is -0.0071 in assay [8]; 0.616 in assay [9]; 0.196 in assay [11]; 1.19 in [16]; 0.864 in [17]; 0.181 in assay [18]. Moreover, the composite z-score was 0.861 in assay [19] and -0.716 in [20]. The z-score in assay [7] was 0.427; in assay [10] it was 1.18 (inactive); in assay [12] it was -1.71 (inactive); in assay [13] it was 0.53 (inactive); in assay [14], 0.39 (inactive); in assay [15], 0.363 (inactive).
Turning to `COc1ccc(-c2cc3c(c(-c4ccc(Oc5ccccc5)cc4)n2)[Si](C(C)C)(C(C)C)OC3)cn1`, the composite z-score is 0.0674 in assay [1]; -0.221 in assay [2]; 0.158 in [3]; -0.424 in [4]; 0.525 in assay [5]; -0.224 in assay [6]. The composite z-score in assay [8] was 0.278; in [9], -0.12; in assay [11] it was -0.394; in assay [16], 0.114; in assay [17], 0.038; in [18] it was -0.664. The composite z-score is -0.336 in [19] and 1.08 in assay [20]. For the same compound, the z-score in assay [7] was -0.0734; in assay [10], 0.223 (inactive); in assay [12] it was -1.11 (inactive); in assay [13], -0.0233 (inactive); in [14], -0.127 (inactive); in assay [15], -0.0129 (inactive).
In the case of `C=CCOC(=O)[C@H]1[C@@H]2C(=O)O[C@@H](c3ccccc3)[C@@H](c3ccccc3)N2[C@@H](c2ccc(OCCOC(=O)[C@H]3C[C@H]4C(=O)N[C@@H](CCCCNC(C)=O)C(=O)N4[C@H]3c3cccc(OCCO)c3)cc2)[C@]12C(=O)Nc1ccccc12`, the composite z-score in [1] was 2.14; in [2] it was 1.18; in assay [3], -0.333; in assay [4], 0.525; in [5], 1.31; in assay [6], 1.53. Also, the composite z-score in [8] is 1.08; in assay [9] it was 0.38; in assay [11] it was 0.791; in assay [16], -0.365; in [17], -0.21; in [18], 0.983. Moreover, the composite z-score in [19] is 0.934; in [20] it was 2.07. Besides, the z-score in assay [7] is -0.472; in assay [10], -0.487 (inactive); in assay [12], -1.1 (inactive); in [13] it was -0.292 (inactive); in assay [14], -1.08 (inactive); in [15], -0.908 (inactive).

(Values after PubChem BioAssay.)
